# Laboratory results taken from PubChem BioAssay (EPA / NIEHS).
# Records with an inconclusive call do not appear. Activity calls are given as the source filed them. How the source made its calls, unless noted: active means hit-call score of the fitted dose curve at least 0.9, where 1 is the maximum; inactive means score below 0.9.
# Legend:
# [1] = read-out: Intercellular Adhesion Molecule 1 (ICAM1), ICAM1 (gene 3383); test: BSK_3C_ICAM1: BioMAP Diversity Plus: 3C Assay for Intercellular Adhesion Molecule 1 (ICAM1) Biomarker Activity (AID 2283003); conditions: primary human endothelial cells (HUVEC); actives raise or lower the signal
# In short: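 ELISA read-out of ICAM-1; HUVEC (primary human), 3C system, 24 h post-dosing; bidirectional fit vs DMSO baseline.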
# [2] = BSK_3C_Proliferation: Cell Proliferation Assessment in the BioMAP Diversity Plus: 3C Assay (AID 2283006); conditions: primary human endothelial cells (HUVEC);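 on AC50: potency may reflect either rise or fall in cell number versus DMSO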
# In short: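 HUVEC, sub-confluent; 48 h chemical exposure; 10% TCA fix, 0.1% SRB stain, A560 total protein. Gain or loss of signal fitted both directions vs DMSO control.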
# [3] = target: Peroxisome proliferator-activated receptor gamma (Homo sapiens) (UniProt P37231); test: ATG_PPARg_TRANS: Attagene TRANS-FACTORIAL HepG2 Assay for human Peroxisome Proliferator-activated Receptor-gamma (PPARg) (AID 2283007; active means hit-call score of the fitted dose curve at least 0.9, where 1 is the maximum)
# In short: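 After 24 h of chemical exposure, transfected HepG2 cells carrying PPARγ-Gal4 chimera reporter constructs are lysed for RNA. Reporter transcripts are measured by RT-PCR and capillary electrophoresis with fluorescent labelling, and gain of signal is fitted versus DMSO.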
# [4] = target: Nuclear receptor subfamily 1 group I member 2 (Homo sapiens) (UniProt O75469); test: ATG_PXR_TRANS: Attagene TRANS-FACTORIAL HepG2 Assay for human Pregnane X Receptor (PXR) (AID 2283008; active means hit-call score of the fitted dose curve at least 0.9, where 1 is the maximum)
# In short: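 Multiplexed TRANS reporter panel in HepG2; this component tracks PXR-Gal4-driven reporter mRNA after 24 h dosing, measured by RT-PCR with capillary electrophoresis fluorescence, fitted against DMSO.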
# [5] = target: human Retinoic Acid Receptor gamma (RARg), RARG (gene 5916) (UniProt P13631); test: ATG_RARg_TRANS: Attagene TRANS-FACTORIAL HepG2 Assay for human Retinoic Acid Receptor gamma (RARg) (AID 2283009; active means hit-call score of the fitted dose curve at least 0.9, where 1 is the maximum)
# In short: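 Readout: reporter transcript levels via RT-PCR, 6-FAM primer-extension labelling, HpaI digestion and capillary electrophoresis. Cells: HepG2 carrying transfected RARg-GAL4 chimera plus UAS reporter set. Dosing 24 h; DMSO negative control.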
# [6] = target: Retinoic acid receptor RXR-alpha (Homo sapiens) (UniProt P19793); test: ATG_RXRa_TRANS: Attagene TRANS-FACTORIAL HepG2 Assay for human Retinoid X Receptor alpha (RXRa) (AID 2283012; active means hit-call score of the fitted dose curve at least 0.9, where 1 is the maximum)
# In short: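 Read-out: fluorescent reporter-transcript fragments quantified by capillary electrophoresis after RT-PCR. Transiently transfected HepG2 cells carrying GAL4-UAS reporters and NR-GAL4 chimeras were exposed to chemical for 24 h; activity scored as increase over DMSO.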
# [7] = target: human Retinoid X Receptor beta (RXRb), RXRB (gene 6257) (UniProt P28702); test: ATG_RXRb_TRANS: Attagene TRANS-FACTORIAL HepG2 Assay for human Retinoid X Receptor beta (RXRb) (AID 2283013; active means hit-call score of the fitted dose curve at least 0.9, where 1 is the maximum)
# In short: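 Read-out: reporter mRNA induction via RT-PCR plus capillary electrophoresis fluorescence, analysed as signal increase relative to DMSO. Cells were human HepG2, transiently transfected with GAL4-UAS reporter constructs and chimeric receptor-Gal4 fusions, dosed for 24 h.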
# [8] = target: human Thyroid Receptor alpha (THRa1), THRA (gene 7067) (UniProt P10827); test: ATG_THRa1_TRANS: Attagene TRANS-FACTORIAL HepG2 Assay for human Thyroid Receptor alpha (THRa1) (AID 2283014; active means hit-call score of the fitted dose curve at least 0.9, where 1 is the maximum)
# In short: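 Transient HepG2 transfection, NR-Gal4 chimera driving GAL4-UAS reporters; 24 h compound exposure; total RNA, oligo(dT) RT, PCR, fluorescent primer extension, capillary electrophoresis. Upward direction vs DMSO control.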
# [9] = read-out: E-selectin (Homo sapiens) (UniProt P16581); test: BSK_3C_Eselectin: BioMAP Diversity Plus: 3C Assay for Eselectin Biomarker Activity (AID 2283015); conditions: primary human endothelial cells (HUVEC); actives raise or lower the signal;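 on outcome: cell surface E-selectin protein quantified by ELISA 24 h after dosing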
# In short: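 HUVEC, 3C stimulation; compound exposure 24 h; E-selectin by ELISA; gain- or loss-of-signal fitted bidirectionally vs DMSO baseline.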
# [10] = read-out: Interleukin-1 alpha (IL1a), IL1A (gene 3552); test: BSK_BE3C_IL1a: BioMAP Diversity Plus: BE3C Assay for Interleukin-1 alpha (IL1a) Biomarker Activity (AID 2283016); conditions: primary human bronchial epithelial cells; actives raise or lower the signal
# In short: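 ELISA read-out of IL-1a from human lung bronchial epithelial primary cells, 24 h post-dose. Gain or loss of signal fitted relative to DMSO negative control.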
# [11] = read-out: Monocyte Chemoattractant Protein-1 (MCP1), CCL2 (gene 6347); test: BSK_4H_MCP1: BioMAP Diversity Plus: 4H Assay for Monocyte Chemoattractant Protein-1 (MCP1) Biomarker Activity (AID 2283018); conditions: primary human endothelial cells (HUVEC); actives raise or lower the signal
# In short: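 HUVEC primary cells, 24 h post-dose, MCP-1 by ELISA. Gain or loss of signal fitted bidirectionally vs DMSO baseline. Cytotoxicity: SRB stain (0.1% after 10% TCA fixation), read 560 nm, parallel cultures.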
# [12] = read-out: Human Leukocyte Antigen - DR isotype (HLADR), HLA-DRA (gene 3122); test: BSK_3C_HLADR: BioMAP Diversity Plus: 3C Assay for Human Leukocyte Antigen - DR isotype (HLADR) Biomarker Activity (AID 2283019); conditions: primary human endothelial cells (HUVEC); actives raise or lower the signal;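 on outcome: ELISA of cell-surface HLA-DR on HUVEC 24 h after dosing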
# In short: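 HUVEC, 3C stimulation, 24 h post-dose; HLA-DR by ELISA; bidirectional curve fit vs DMSO baseline; gain or loss of signal scored.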
# [13] = read-out: Interleukin-8 (IL8), CXCL8 (gene 3576); test: BSK_3C_IL8: BioMAP Diversity Plus: 3C Assay for Interleukin-8 (IL8) Biomarker Activity (AID 2283020); conditions: primary human endothelial cells (HUVEC); actives raise or lower the signal
# In short: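 HUVEC, 3C stimulation; 24 h compound exposure; IL-8 read by ELISA; gain or loss of signal fitted relative to DMSO control.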
# [14] = read-out: Monokine induced gamma interferon (MIG), CXCL9 (gene 4283); test: BSK_3C_MIG: BioMAP Diversity Plus: 3C Assay for Monokine induced gamma interferon (MIG) Biomarker Activity (AID 2283021); conditions: primary human endothelial cells (HUVEC); actives raise or lower the signal;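 on AC50: MIG protein level measured by immunoassay in the treated endothelial cultures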
# In short: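 HUVEC, 3C system; 24 h chemical exposure; MIG by ELISA; bidirectional fit vs DMSO baseline.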
# [15] = target: human Vitamin D Receptor (VDR), VDR (gene 7421) (UniProt P11473); test: ATG_VDR_TRANS: Attagene TRANS-FACTORIAL HepG2 Assay for human Vitamin D Receptor (VDR) (AID 2283022; active means hit-call score of the fitted dose curve at least 0.9, where 1 is the maximum)
# In short: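 RT-PCR/capillary electrophoresis read-out of reporter mRNA induction in transiently transfected HepG2; 24 h dosing; chimeric NR-Gal4 (TRANS format); gain-of-signal fit against DMSO baseline.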
# [16] = target: human Retinoic Acid Receptor beta (RARb), RARB (gene 5915) (UniProt P10826); test: ATG_RARb_TRANS: Attagene TRANS-FACTORIAL HepG2 Assay for human Retinoic Acid Receptor beta (AID 2283004; active means hit-call score of the fitted dose curve at least 0.9, where 1 is the maximum)
# In short: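 Readout is reporter mRNA induction: RNA reverse-transcribed, PCR-amplified, FAM-labelled, HpaI-cut and resolved by capillary electrophoresis. Transiently transfected HepG2 cells carrying exogenous NR–Gal4 chimeras were dosed for 24 h; activity fitted upward relative to DMSO.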
# [17] = target: human RAR-related Orphan Receptor beta (RORb), RORB (gene 6096) (UniProt Q92753); test: ATG_RORb_TRANS: Attagene TRANS-FACTORIAL HepG2 Assay for human RAR-related Orphan Receptor beta (RORb) (AID 2283010; active means hit-call score of the fitted dose curve at least 0.9, where 1 is the maximum)
# In short: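 HepG2, transient MRTU transfection (GAL4-UAS reporters, exogenous NR-Gal4 chimeras); 24 h compound exposure; total RNA → RT-PCR → 6-FAM primer extension → HpaI digest → CE fluorescence. Positive direction vs DMSO baseline.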
# [18] = target: human RAR-related Orphan Receptor gamma (RORg), RORC (gene 6097) (UniProt P51449); test: ATG_RORg_TRANS: Attagene TRANS-FACTORIAL HepG2 Assay for human RAR-related Orphan Receptor gamma (RORg) (AID 2283011; active means hit-call score of the fitted dose curve at least 0.9, where 1 is the maximum)
# In short: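 Transient MRTU transfection of HepG2 (TRANS format, exogenous NR-Gal4 chimera). 24 h dosing. Total RNA → oligo(dT) RT → PCR → 6-FAM labelling → HpaI cut → CE. Gain vs DMSO.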
# [19] = read-out: Monocyte Chemoattractant Protein-1 (MCP1), CCL2 (gene 6347); test: BSK_3C_MCP1: BioMAP Diversity Plus: 3C Assay for Monocyte Chemoattractant Protein-1 (MCP1) Biomarker Activity (AID 2283017); conditions: primary human endothelial cells (HUVEC); actives raise or lower the signal
# In short: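 HUVEC, 3C system; 24 h chemical exposure; MCP-1 by ELISA; bidirectional curve fit vs DMSO baseline.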
# [20] = target: Retinoic acid receptor alpha (Homo sapiens) (UniProt P10276); test: ATG_RARa_TRANS: Attagene TRANS-FACTORIAL HepG2 Assay for human Retinoic Acid Receptor alpha (RARa) (AID 2283005; active means hit-call score of the fitted dose curve at least 0.9, where 1 is the maximum)
# In short: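 HepG2 transiently transfected with multiplex GAL4-UAS reporter units including a human RARa–GAL4 chimera; 24 h compound exposure. Reporter mRNA quantified by RT-PCR, 6-FAM labeling and capillary electrophoresis; gain of signal versus DMSO.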
# human RAR-related Orphan Receptor gamma (RORg), RORC (gene 6097), sequence (P51449 whole entry, looked up, the tested form may be a part): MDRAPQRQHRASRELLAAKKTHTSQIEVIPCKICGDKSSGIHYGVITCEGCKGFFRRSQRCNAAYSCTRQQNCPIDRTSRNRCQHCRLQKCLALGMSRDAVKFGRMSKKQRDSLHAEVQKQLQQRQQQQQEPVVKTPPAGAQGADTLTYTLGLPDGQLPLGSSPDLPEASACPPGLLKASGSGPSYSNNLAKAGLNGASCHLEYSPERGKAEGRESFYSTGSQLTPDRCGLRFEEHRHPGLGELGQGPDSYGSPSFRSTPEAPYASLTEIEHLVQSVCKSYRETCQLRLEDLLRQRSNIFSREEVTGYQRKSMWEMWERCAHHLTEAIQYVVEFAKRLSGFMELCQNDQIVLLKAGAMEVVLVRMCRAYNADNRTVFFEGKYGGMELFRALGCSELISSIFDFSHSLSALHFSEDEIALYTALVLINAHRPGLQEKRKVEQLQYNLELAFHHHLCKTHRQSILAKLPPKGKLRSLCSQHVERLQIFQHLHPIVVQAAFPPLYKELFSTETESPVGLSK
# human Thyroid Receptor alpha (THRa1), THRA (gene 7067), sequence (P10827 whole entry, looked up, the tested form may be a part): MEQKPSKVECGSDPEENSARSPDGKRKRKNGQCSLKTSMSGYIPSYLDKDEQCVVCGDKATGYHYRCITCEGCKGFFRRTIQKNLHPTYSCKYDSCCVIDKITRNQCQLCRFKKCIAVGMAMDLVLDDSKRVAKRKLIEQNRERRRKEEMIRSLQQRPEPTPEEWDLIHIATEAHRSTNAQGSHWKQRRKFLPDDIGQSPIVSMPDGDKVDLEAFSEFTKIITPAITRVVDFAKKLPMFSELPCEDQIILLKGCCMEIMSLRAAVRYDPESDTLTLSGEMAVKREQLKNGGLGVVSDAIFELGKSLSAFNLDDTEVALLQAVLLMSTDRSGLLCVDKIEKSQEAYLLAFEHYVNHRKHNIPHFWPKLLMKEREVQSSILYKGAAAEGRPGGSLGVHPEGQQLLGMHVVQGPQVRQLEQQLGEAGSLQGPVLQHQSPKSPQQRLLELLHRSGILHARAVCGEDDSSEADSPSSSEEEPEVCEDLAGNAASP
# human Vitamin D Receptor (VDR), VDR (gene 7421), sequence (P11473 whole entry, looked up, the tested form may be a part): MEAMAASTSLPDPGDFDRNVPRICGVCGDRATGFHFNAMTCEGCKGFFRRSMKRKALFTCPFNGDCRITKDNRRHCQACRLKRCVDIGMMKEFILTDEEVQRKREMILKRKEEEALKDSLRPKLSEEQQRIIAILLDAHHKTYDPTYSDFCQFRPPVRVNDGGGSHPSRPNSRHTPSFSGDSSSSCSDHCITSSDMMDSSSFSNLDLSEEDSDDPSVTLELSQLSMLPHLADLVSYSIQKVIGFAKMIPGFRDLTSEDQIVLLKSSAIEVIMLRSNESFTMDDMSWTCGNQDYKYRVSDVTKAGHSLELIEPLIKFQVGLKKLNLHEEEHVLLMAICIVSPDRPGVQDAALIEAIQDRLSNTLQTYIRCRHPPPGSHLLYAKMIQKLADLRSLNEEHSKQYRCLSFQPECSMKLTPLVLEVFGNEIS
# human RAR-related Orphan Receptor beta (RORb), RORB (gene 6096), sequence (Q92753 whole entry, looked up, the tested form may be a part): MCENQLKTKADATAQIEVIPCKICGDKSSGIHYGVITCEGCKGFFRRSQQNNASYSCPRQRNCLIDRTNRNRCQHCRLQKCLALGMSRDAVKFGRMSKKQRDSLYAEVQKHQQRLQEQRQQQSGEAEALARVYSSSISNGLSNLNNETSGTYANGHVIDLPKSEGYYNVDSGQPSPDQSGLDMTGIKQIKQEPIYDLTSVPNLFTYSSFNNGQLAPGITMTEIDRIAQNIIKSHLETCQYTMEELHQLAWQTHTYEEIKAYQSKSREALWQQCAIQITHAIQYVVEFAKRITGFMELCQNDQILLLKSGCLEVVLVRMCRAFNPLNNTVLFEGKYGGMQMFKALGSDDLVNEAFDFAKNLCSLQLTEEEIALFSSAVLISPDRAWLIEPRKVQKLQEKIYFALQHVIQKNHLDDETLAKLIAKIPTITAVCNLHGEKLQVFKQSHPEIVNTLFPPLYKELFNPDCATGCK
# human Retinoid X Receptor beta (RXRb), RXRB (gene 6257), sequence (P28702 whole entry, looked up, the tested form may be a part): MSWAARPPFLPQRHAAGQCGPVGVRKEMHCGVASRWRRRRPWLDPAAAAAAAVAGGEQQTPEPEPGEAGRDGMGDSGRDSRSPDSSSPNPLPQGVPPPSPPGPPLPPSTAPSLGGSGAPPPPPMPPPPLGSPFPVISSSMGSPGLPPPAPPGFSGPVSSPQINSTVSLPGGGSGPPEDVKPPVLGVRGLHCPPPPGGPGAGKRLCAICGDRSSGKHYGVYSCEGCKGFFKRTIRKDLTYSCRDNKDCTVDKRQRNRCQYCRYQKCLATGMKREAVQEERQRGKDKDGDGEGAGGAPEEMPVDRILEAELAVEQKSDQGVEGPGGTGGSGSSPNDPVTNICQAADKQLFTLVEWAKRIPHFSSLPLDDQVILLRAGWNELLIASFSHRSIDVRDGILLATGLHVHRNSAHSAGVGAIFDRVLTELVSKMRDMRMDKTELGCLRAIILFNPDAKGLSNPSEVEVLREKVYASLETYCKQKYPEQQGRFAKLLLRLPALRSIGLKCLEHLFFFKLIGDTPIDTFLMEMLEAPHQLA
# human Retinoic Acid Receptor gamma (RARg), RARG (gene 5916), sequence (P13631 whole entry, looked up, the tested form may be a part): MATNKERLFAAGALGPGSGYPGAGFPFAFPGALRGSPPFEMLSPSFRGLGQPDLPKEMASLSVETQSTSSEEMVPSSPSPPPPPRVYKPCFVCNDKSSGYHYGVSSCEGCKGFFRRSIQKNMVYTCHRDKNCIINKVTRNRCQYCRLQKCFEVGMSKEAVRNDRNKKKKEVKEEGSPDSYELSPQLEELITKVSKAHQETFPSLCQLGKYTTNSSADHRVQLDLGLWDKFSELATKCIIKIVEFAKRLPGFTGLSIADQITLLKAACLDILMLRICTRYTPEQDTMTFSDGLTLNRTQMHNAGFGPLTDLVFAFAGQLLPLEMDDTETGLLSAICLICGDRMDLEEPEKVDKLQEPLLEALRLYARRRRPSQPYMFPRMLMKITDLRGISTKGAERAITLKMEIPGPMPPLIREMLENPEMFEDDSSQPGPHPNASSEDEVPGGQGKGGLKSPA
# E-selectin (Homo sapiens), sequence (P16581 whole entry, looked up): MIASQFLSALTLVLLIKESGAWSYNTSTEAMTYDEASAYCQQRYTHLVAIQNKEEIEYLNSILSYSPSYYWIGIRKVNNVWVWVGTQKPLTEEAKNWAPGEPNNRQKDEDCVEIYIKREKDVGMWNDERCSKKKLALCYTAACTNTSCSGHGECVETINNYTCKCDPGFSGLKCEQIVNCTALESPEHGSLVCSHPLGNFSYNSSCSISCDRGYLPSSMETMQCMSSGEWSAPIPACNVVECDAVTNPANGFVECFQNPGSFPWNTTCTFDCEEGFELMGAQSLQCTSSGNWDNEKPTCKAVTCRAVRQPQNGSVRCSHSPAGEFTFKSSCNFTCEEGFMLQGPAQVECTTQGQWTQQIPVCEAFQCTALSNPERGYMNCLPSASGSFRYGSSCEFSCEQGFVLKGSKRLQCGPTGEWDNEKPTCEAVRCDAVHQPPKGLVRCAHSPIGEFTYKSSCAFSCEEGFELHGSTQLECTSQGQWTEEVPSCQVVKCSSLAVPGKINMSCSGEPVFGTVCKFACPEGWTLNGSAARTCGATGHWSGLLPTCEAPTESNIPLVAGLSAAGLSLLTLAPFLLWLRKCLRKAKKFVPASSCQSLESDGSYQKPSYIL
# Retinoic acid receptor RXR-alpha (Homo sapiens), sequence (P19793 whole entry, looked up, the tested form may be a part): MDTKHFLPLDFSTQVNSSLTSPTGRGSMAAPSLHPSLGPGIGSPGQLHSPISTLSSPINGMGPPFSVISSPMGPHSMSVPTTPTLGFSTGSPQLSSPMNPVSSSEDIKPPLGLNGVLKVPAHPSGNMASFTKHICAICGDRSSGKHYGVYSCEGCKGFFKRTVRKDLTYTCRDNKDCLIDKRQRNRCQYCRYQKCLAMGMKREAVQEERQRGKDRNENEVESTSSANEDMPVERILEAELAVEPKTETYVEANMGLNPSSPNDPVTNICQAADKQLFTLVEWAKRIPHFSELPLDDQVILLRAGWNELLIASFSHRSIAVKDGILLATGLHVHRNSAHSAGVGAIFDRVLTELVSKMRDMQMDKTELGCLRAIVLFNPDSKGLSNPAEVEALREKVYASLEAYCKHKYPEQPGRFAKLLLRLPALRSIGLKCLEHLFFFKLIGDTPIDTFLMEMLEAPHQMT
# Nuclear receptor subfamily 1 group I member 2 (Homo sapiens), sequence (O75469 whole entry, looked up, the tested form may be a part): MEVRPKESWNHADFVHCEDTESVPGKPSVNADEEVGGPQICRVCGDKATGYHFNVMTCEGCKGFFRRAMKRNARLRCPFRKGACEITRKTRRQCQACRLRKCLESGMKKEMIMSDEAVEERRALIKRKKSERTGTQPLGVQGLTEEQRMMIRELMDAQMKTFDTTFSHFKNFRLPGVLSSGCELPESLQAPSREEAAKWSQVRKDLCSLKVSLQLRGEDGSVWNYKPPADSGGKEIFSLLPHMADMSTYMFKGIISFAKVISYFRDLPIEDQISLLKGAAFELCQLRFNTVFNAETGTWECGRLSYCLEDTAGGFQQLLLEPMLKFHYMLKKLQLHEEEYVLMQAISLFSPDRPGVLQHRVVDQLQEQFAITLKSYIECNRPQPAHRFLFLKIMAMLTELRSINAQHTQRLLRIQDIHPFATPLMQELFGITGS
# Peroxisome proliferator-activated receptor gamma (Homo sapiens), sequence (P37231 whole entry, looked up, the tested form may be a part): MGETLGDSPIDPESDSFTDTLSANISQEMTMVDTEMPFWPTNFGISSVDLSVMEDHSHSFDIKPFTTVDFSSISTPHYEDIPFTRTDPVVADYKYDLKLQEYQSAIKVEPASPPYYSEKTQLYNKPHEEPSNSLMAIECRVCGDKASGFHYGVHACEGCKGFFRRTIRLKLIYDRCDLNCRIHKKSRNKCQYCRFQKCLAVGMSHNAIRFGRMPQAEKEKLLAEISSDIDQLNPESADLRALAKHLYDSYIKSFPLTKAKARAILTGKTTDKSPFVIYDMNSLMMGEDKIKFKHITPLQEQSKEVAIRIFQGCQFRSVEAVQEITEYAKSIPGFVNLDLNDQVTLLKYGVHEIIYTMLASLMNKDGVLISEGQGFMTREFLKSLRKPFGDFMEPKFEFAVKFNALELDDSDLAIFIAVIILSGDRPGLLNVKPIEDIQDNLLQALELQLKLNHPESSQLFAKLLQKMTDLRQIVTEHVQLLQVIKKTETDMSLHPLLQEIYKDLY
smiles,measurement,setting,value
CCCN(C1CCN(C(=O)C2CCNCC2)CC1)[C@@H]1CCc2ccc(OC)cc2C1,outcome,[1],inactive
same,outcome,[2],inactive
same,AC50,[3],100 µM (active)
same,outcome,[4],inactive
same,outcome,[5],inactive
same,outcome,[6],inactive
same,outcome,[7],inactive
same,outcome,[8],inactive
same,outcome,[9],inactive
same,outcome,[10],inactive
same,outcome,[11],inactive
same,outcome,[12],inactive
same,outcome,[13],inactive
same,outcome,[14],inactive
same,outcome,[15],inactive
Cc1ccc(N)cc1O,outcome,[1],inactive
same,outcome,[16],inactive
same,outcome,[2],inactive
same,outcome,[4],inactive
same,outcome,[17],inactive
same,outcome,[18],inactive
same,outcome,[7],inactive
same,outcome,[9],inactive
same,outcome,[10],inactive
same,outcome,[19],inactive
same,outcome,[12],inactive
same,outcome,[13],inactive
same,outcome,[14],inactive
same,outcome,[15],inactive
CC/C(=C\C(=N/O)C(N)=O)C(C)[N+](=O)[O-] (stereo not drawn),outcome,[1],inactive
same,outcome,[2],inactive
same,AC50,[3],28.1 µM (active)
same,outcome,[4],inactive
same,outcome,[17],inactive
same,outcome,[18],inactive
same,outcome,[6],inactive
same,outcome,[9],inactive
same,outcome,[10],inactive
same,outcome,[12],inactive
same,outcome,[13],inactive
same,outcome,[14],inactive
same,outcome,[15],inactive
C1N2CN3CN1CN(C2)C3,outcome,[1],inactive
same,outcome,[20],inactive
same,outcome,[2],inactive
same,outcome,[3],inactive
same,outcome,[4],inactive
same,outcome,[6],inactive
same,outcome,[7],inactive
same,outcome,[8],inactive
same,outcome,[9],inactive
same,outcome,[10],inactive
same,outcome,[11],inactive
same,outcome,[12],inactive
same,outcome,[13],inactive
same,outcome,[14],inactive
same,outcome,[15],inactive
CCOC(=O)CC(CC(=O)OCC)(OC(C)=O)C(=O)OCC,outcome,[1],inactive
same,outcome,[20],inactive
same,outcome,[2],inactive
same,AC50,[3],52.3 µM (active)
same,outcome,[4],inactive
same,outcome,[6],inactive
same,outcome,[7],inactive
same,outcome,[8],inactive
same,outcome,[9],inactive
same,outcome,[10],inactive
same,outcome,[19],inactive
same,outcome,[12],inactive
same,outcome,[13],inactive
same,outcome,[14],inactive
same,outcome,[15],inactive
O=C(NS(=O)(=O)/C=C/c1ccccc1)c1ccc(F)cc1Cl,outcome,[1],inactive
same,AC50,[2],6.4 µM (active)
same,AC50,[3],22.3 µM (active)
same,AC50,[4],16.2 µM (active)
same,outcome,[17],inactive
same,outcome,[6],inactive
same,outcome,[7],inactive
same,outcome,[8],inactive
same,outcome,[9],inactive
same,outcome,[10],inactive
same,outcome,[11],inactive
same,outcome,[12],inactive
same,outcome,[13],inactive
same,outcome,[14],inactive
CCc1cc(SCc2sc(-c3ccc(C(F)(F)F)cc3)nc2CN2CCN(c3ccc(OC)cc3)CC2)ccc1OCC(=O)O,AC50,[1],29.9 µM (active)
same,AC50,[2],9.19 µM (active)
same,AC50,[3],0.0352 µM (active)
same,AC50,[4],4.69 µM (active)
same,outcome,[5],inactive
same,outcome,[17],inactive
same,outcome,[18],inactive
same,outcome,[6],inactive
same,AC50,[9],15.2 µM (active)
same,AC50,[10],7 µM (active)
same,AC50,[19],12 µM (active)
same,AC50,[12],11.4 µM (active)
same,AC50,[13],16.7 µM (active)
same,AC50,[14],16.9 µM (active)
O=P(OC(CCl)CCl)(OC(CCl)CCl)OC(CCl)CCl,outcome,[1],inactive
same,AC50,[2],10.6 µM (active)
same,outcome,[3],inactive
same,AC50,[4],0.377 µM (active)
same,outcome,[5],inactive
same,AC50,[7],26 µM (active)
same,outcome,[8],inactive
same,outcome,[9],inactive
same,outcome,[10],inactive
same,outcome,[19],inactive
same,outcome,[12],inactive
same,outcome,[13],inactive
same,outcome,[14],inactive
